The values that follow come from the supplement of paper PMC10849652.

Targets with a hit are over-represented here; the source holds about 7,900 in all. About 0.6% of all pairs of compound and target were hits. Unmarked numbers belong to inactive results.

Chain of UniProt P56556 (P56556 whole entry, looked up): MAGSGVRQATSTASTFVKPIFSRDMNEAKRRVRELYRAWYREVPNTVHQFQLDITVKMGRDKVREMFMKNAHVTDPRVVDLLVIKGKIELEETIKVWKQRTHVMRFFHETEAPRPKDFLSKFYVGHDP
Chain of UniProt Q9HCE1 (Q9HCE1 whole entry, looked up): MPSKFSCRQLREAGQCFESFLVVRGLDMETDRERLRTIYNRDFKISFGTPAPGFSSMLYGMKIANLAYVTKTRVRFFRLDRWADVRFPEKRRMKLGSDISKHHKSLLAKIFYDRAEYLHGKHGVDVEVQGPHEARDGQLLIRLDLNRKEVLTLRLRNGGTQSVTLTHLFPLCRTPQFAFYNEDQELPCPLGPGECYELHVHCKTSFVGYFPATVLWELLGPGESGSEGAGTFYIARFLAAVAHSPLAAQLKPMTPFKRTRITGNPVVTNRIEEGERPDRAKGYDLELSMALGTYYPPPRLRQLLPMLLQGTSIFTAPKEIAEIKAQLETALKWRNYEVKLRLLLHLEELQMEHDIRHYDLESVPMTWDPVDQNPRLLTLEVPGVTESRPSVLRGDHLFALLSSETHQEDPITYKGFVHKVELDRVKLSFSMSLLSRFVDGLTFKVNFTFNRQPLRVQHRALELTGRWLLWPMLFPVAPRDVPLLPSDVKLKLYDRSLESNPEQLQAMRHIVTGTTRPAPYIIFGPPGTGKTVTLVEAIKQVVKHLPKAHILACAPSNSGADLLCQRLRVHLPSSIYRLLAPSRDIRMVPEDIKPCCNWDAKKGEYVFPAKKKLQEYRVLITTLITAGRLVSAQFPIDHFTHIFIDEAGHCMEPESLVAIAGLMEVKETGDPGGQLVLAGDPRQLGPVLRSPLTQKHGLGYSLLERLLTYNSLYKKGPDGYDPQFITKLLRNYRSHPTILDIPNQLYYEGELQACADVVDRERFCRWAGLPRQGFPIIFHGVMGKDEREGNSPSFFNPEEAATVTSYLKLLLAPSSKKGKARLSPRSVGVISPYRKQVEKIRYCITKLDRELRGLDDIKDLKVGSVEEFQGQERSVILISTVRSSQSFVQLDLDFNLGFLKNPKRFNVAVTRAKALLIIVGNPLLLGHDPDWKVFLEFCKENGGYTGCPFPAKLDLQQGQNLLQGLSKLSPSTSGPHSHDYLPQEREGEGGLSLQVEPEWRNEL
Chain of UniProt P55209 (P55209 whole entry, looked up): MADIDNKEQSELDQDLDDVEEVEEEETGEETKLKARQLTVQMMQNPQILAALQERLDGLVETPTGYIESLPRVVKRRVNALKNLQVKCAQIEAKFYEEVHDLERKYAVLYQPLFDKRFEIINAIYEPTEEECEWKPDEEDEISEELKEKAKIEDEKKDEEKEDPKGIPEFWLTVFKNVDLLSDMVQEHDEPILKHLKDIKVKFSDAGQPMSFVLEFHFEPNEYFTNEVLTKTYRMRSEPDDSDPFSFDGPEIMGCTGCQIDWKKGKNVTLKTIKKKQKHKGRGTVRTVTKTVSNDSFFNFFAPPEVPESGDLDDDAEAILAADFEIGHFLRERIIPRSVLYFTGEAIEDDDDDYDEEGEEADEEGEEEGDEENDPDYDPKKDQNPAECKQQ
Chain of UniProt Q9NWU1 (Q9NWU1 whole entry, looked up): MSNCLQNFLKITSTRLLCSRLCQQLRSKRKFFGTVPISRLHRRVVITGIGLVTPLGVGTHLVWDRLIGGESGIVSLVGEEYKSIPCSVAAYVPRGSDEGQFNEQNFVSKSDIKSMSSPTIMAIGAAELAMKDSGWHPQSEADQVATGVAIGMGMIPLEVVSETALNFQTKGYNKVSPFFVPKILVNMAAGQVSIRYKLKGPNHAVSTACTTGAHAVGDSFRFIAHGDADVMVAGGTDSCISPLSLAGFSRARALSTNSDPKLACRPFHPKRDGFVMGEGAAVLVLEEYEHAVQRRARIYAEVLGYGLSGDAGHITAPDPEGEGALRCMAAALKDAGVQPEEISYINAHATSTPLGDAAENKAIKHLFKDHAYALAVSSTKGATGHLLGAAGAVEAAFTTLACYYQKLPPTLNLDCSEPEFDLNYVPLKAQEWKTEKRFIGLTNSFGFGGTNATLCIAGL
Chain of UniProt P46087 (P46087 whole entry, looked up): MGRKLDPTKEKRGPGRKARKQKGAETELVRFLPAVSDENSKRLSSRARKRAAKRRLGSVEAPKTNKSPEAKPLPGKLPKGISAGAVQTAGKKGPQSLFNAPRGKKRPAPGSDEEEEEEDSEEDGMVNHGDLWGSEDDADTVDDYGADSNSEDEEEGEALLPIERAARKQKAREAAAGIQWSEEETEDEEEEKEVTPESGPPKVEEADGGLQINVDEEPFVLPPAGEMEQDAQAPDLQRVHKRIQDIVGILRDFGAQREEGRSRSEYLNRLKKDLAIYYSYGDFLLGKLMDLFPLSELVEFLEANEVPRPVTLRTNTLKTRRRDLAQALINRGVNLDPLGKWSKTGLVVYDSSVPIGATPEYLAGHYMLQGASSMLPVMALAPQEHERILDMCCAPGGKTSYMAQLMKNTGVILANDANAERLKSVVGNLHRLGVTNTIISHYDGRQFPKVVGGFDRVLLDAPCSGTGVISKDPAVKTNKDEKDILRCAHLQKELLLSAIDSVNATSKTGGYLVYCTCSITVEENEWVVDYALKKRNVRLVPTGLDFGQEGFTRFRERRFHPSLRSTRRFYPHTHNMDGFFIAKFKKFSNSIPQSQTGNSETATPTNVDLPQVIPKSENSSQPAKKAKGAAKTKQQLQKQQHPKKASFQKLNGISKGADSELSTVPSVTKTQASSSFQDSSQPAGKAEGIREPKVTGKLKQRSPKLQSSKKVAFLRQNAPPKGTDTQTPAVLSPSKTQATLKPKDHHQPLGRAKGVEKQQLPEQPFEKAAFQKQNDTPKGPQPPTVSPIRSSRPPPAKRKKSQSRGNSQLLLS
Chain of UniProt Q9NXX6 (Q9NXX6 whole entry, looked up): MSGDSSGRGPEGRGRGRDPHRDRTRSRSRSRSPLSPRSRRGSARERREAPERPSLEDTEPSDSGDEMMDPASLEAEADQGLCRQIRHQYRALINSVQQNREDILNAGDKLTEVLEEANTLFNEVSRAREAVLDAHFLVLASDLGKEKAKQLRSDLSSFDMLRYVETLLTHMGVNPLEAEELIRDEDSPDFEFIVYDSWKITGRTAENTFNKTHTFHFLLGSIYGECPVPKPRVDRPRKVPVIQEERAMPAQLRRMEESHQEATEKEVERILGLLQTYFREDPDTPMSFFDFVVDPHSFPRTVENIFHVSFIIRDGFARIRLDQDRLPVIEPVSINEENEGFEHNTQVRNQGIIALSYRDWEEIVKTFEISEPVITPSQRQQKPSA
Chain of UniProt O00567 (O00567 whole entry, looked up): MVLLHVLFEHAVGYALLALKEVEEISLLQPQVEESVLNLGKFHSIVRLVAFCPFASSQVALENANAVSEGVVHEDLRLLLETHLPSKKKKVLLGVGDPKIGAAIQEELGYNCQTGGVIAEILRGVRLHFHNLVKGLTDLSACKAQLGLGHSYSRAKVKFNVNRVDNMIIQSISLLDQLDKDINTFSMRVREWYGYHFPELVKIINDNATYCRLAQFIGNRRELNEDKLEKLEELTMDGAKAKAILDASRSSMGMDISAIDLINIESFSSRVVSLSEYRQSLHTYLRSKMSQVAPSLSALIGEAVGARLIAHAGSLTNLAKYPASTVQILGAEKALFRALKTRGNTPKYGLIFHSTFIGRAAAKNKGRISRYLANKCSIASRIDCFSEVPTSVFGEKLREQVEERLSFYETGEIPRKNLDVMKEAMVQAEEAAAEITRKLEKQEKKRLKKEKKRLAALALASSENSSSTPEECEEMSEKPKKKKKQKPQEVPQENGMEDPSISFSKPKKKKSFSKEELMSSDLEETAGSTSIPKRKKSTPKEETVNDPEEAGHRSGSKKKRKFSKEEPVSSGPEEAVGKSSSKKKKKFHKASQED
Chain of UniProt Q96D46 (Q96D46 whole entry, looked up): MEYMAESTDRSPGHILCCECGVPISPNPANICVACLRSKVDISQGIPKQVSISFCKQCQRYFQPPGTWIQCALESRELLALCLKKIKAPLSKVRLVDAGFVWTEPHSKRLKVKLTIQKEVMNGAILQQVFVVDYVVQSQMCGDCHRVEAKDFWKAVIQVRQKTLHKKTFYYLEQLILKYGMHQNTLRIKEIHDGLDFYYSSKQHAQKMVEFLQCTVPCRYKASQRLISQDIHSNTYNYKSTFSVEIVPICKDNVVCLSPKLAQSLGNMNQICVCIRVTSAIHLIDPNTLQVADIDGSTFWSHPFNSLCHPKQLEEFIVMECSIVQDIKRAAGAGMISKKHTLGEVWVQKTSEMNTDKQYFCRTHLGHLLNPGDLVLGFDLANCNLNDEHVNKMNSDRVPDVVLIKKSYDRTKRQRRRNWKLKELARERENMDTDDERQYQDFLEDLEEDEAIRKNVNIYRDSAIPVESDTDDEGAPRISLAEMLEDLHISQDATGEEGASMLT
Chain of UniProt Q96RE7 (Q96RE7 whole entry, looked up): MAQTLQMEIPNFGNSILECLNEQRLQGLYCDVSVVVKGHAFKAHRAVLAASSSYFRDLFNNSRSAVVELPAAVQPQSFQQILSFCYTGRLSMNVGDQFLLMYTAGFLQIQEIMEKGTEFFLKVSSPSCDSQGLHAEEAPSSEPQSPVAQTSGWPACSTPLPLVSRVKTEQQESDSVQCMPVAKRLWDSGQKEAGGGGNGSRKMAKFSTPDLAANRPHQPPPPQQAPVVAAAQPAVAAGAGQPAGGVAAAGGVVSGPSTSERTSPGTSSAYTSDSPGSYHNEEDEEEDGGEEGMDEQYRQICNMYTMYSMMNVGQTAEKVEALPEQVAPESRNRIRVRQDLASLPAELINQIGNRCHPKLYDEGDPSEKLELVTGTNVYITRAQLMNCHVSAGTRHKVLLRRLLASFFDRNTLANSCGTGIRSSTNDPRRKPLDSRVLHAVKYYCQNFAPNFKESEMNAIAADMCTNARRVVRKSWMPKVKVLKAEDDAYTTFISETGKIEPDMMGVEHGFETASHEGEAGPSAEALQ
Chain of UniProt Q9UI09 (Q9UI09 whole entry, looked up): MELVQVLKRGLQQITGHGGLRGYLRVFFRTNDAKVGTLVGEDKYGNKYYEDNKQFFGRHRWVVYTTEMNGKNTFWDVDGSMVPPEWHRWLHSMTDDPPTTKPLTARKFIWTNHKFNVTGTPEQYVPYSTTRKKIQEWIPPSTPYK

Compound in one assay: CC1=CC=C(C=C1)SC2=C3C=C(SC3=CN=C2)C(=O)N
The assay is described as follows: log2 fold change, soluble protein after heating vs DMSO (PISA); higher = thermal stabilisation; K562 cells, 10 uM, 30 min; active = over 0.2 and 3.5 SD of the protein, either way, in both replicates (recomputed). In outline:
(§1)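 Soluble protein was defined as the supernatant after 21,000xg for 90 min. It came from K562 cells at 2×10^6 cells/mL given 10 μM compound for 30 min, heated in aliquots for 3 min across 48°C-58°C, pooled, and extracted in PBS with 0.5% NP-40 at 4°C, and was quantified by TMTpro 16plex LC-MS/MS with equalised channel sums. Thermal stability against control samples, from duplicates, is reported as log2 fold change.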
Consider NUDT21 (UniProt O43809), for which the log2 fold change is -0.007.

For NUCKS1 (UniProt Q9H1E3), the log2 fold change is -0.014.

NUDT1 (UniProt P36639): the log2 fold change is -0.064.

On to MRPS2 (UniProt Q9Y399), for which the log2 fold change is -0.018.

With NDUFA12 (UniProt Q9UI09), the log2 fold change was 0.014.

As to OGFR (UniProt Q9NZT2), the log2 fold change is -0.022.

Consider NIBAN1 (UniProt Q9BZQ8), for which the log2 fold change is 0.102.

Consider NSMCE4A (UniProt Q9NXX6), for which the log2 fold change is -0.035.

Regarding MUL1 (UniProt Q969V5), the log2 fold change is 0.01.

As for NDUFS7 (UniProt O75251), the log2 fold change is 0.017.

For the target OTULIN (UniProt Q96BN8), the log2 fold change is 0.035.

Regarding MOV10 (UniProt Q9HCE1), the log2 fold change is -0.055.

As to NCAPH (UniProt Q15003), the log2 fold change is 0.013.

In the case of NOP56 (UniProt O00567), the log2 fold change is -0.149.

Regarding OTUD4 (UniProt Q01804), the log2 fold change was -0.035.

Take NA, A0A096LPI6: the log2 fold change is 0.051.

MSH6 (UniProt P52701): the log2 fold change is 0.112.

NCAPD2 (UniProt Q15021): the log2 fold change was 0.012.

As to NCOA7 (UniProt Q8NI08), the log2 fold change is 0.015.

With NDUFA6 (UniProt P56556), the log2 fold change is 0.1.

In the case of NME7 (UniProt Q9Y5B8), the log2 fold change was -0.021.

Consider NFATC2IP (UniProt Q8NCF5), for which the log2 fold change was 0.028.

With MMS19 isoform 8 (UniProt Q96T76), the log2 fold change was 0.

Take NMT2 (UniProt O60551): the log2 fold change is 0.237.

In the case of MRPS12 (UniProt O15235), the log2 fold change is 0.054.

As for MRPS31 (UniProt Q92665), the log2 fold change was -0.041.

As to NMD3 (UniProt Q96D46), the log2 fold change is -0.009.

As to NAP1L1 (UniProt P55209), the log2 fold change is -0.002.

On to NACC1 (UniProt Q96RE7), for which the log2 fold change is 0.048.

As to NCK1 (UniProt P16333), the log2 fold change was 0.208.

As for OXR1 (UniProt Q8N573), the log2 fold change is 0.005.

Consider MIS12 (UniProt Q9H081), for which the log2 fold change is -0.004.

Turning to NDUFS8 (UniProt O00217), the log2 fold change was 0.03.

For the target PAK1 isoform 2 (UniProt Q13153), the log2 fold change was 0.114.

In the case of NFATC3 (UniProt Q12968), the log2 fold change was 0.

On to NOP2 isoform 4 (UniProt P46087), for which the log2 fold change is -0.105.

As to NUP98 (UniProt P52948), the log2 fold change is -0.003.

On to OXSM (UniProt Q9NWU1), for which the log2 fold change is 0.023.

For NBN (UniProt O60934), the log2 fold change was -0.01.

Compound in the next assay: CC1=NC(=CC=C1)C2=C(N=C(N2)C(C)(C)C)C3=CC4=NC=CN=C4C=C3
The description is as above. The gist of the method: as §1
With NUDT21 (UniProt O43809), the log2 fold change is 0.019.

NUCKS1 (UniProt Q9H1E3): the log2 fold change was 0.044.

NUDT1 (UniProt P36639): the log2 fold change was -0.164.

For MRPS2 (UniProt Q9Y399), the log2 fold change is 0.029.

Turning to NDUFA12 (UniProt Q9UI09), the log2 fold change is -0.028.

Regarding OGFR (UniProt Q9NZT2), the log2 fold change is 0.035.

Turning to NIBAN1 (UniProt Q9BZQ8), the log2 fold change is 0.01.

As for NSMCE4A (UniProt Q9NXX6), the log2 fold change was -0.053.

MUL1 (UniProt Q969V5): the log2 fold change was -0.004.

As for NDUFS7 (UniProt O75251), the log2 fold change was 0.025.

On to OTULIN (UniProt Q96BN8), for which the log2 fold change was 0.015.

On to MOV10 (UniProt Q9HCE1), for which the log2 fold change is -0.067.

With NCAPH (UniProt Q15003), the log2 fold change is 0.012.

For the target NOP56 (UniProt O00567), the log2 fold change is -0.136.

On to OTUD4 (UniProt Q01804), for which the log2 fold change is -0.069.

For NA, A0A096LPI6, the log2 fold change is 0.039.

With MSH6 (UniProt P52701), the log2 fold change is 0.108.

For NCAPD2 (UniProt Q15021), the log2 fold change is -0.013.

As to NCOA7 (UniProt Q8NI08), the log2 fold change was 0.016.

As for NDUFA6 (UniProt P56556), the log2 fold change was 0.125.

For NME7 (UniProt Q9Y5B8), the log2 fold change is 0.059.

Take NFATC2IP (UniProt Q8NCF5): the log2 fold change is 0.013.

Regarding MMS19 isoform 8 (UniProt Q96T76), the log2 fold change is 0.067.

As for NMT2 (UniProt O60551), the log2 fold change is 0.024.

With MRPS12 (UniProt O15235), the log2 fold change is -0.069.

Take MRPS31 (UniProt Q92665): the log2 fold change was -0.017.

Consider NMD3 (UniProt Q96D46), for which the log2 fold change is 0.067.

Turning to NAP1L1 (UniProt P55209), the log2 fold change was 0.035.

Take NACC1 (UniProt Q96RE7): the log2 fold change is 0.164.

As to NCK1 (UniProt P16333), the log2 fold change is 0.102.

Take OXR1 (UniProt Q8N573): the log2 fold change was 0.052.

Take MIS12 (UniProt Q9H081): the log2 fold change was 0.044.

For the target NDUFS8 (UniProt O00217), the log2 fold change was 0.018.

As to PAK1 isoform 2 (UniProt Q13153), the log2 fold change is 0.003.

On to NFATC3 (UniProt Q12968), for which the log2 fold change was -0.055.

As to NOP2 isoform 4 (UniProt P46087), the log2 fold change is -0.264.

On to NUP98 (UniProt P52948), for which the log2 fold change is 0.031.

With OXSM (UniProt Q9NWU1), the log2 fold change is 0.003.

Turning to NBN (UniProt O60934), the log2 fold change was 0.014.
